# Screening results as filed in PubChem BioAssay.
# Rows were chosen to be rich in hits. Some 12% of all compounds tested hit in one or more screens of this group.
# NS1 function inh: inhibitors of influenza NS1 protein function; Potency, µM (doses to about 46.1 µM); 270,000 compounds, 0.4% hits; AID 2326; note: actives are rising curves; nearly all actives have a fitted effect of over 50% in size
#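 Recovery from NS1-induced slow growth read by OD600 in budding yeast switched to galactose assay medium (pH 6.0, -URA) at 1:100 dilution. Compound 23 nl per well; the matching strain lacking NS1 serves as control.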
# Shiga inhibitor: inhibitors of Shiga toxin in Vero cells; AID 2315; inhibition, % at 38.7 µM; 290,000 compounds, 9.2% hits; Vero cells, Shiga toxin protein synthesis inhibition reporter; in the data active = inhibition mostly above about 28%, no sharp cut-off; inactive = mostly below about 43%
# SARS PLpro yeast: inhibitors of SARS-CoV papain-like protease in yeast; S. cerevisiae expressing SARS-CoV PLpro, growth rescue; Potency, µM (highest dose often 32.9 µM), hits mostly activators; 330,000 compounds, 0.19% hits; AID 485353; note: nearly all actives have a fitted effect of over 55% in size
# Cycloheximide cs: affects cycloheximide protein synthesis inhibition readout, counter-screen | cell reporter, cycloheximide protein synthesis inhibition counterscreen | max response, % | 300,000 compounds, 12% hits | AID 2314; in the data active = max response mostly above about 13%, no sharp cut-off; inactive = mostly below about 14%; note: read at 38.3 µM for the half of the compounds with a filed dose
# A number is an active result; - = inactive; ? = inconclusive; . = no result given. Unless noted, calls come from the whole dose curve.
SMILES,NS1 function inh,Shiga inhibitor,SARS PLpro yeast,Cycloheximide cs
CN1C/C(=C/c2cccnc2)C(=O)/C(=C/c2cccnc2)C1,-,-,-,24.8
C(=N\N=C\c1ccccn1)/c1ccccn1,-,-,-,12.6
COc1ccc(-c2cc(C(=O)NN)n(-c3ccccc3)n2)cc1,-,78.3,-,25.3
O=C(Nc1ccc(-c2nnn(CC(=O)N3CCN(C(=O)c4ccco4)CC3)n2)cc1)c1ccccc1F,-,84,-,51
CCCCOc1ccc(NC(=O)c2cnc(C)cn2)cc1,-,-,-,13.2
Cc1ccc2nc(NC(=O)CN(C)S(=O)(=O)c3cccc4nsnc34)sc2c1,-,-,-,-
Cc1ccc2c(c1)N(Cc1cccc(C#N)c1)C=NS2(=O)=O,-,-,-,-
Oc1cccc(Nc2ncnc3c2oc2ccccc23)c1,-,93,-,50
CSCC(=O)N1CCC(n2nccc2NC(=O)CCc2ccccc2)CC1,-,-,-,-
Cc1c(/C(O)=C2\C(=O)C(=O)N(CCN(C)C)C2c2cccnc2)cnn1-c1ccccc1 (configuration not stated),-,-,-,15
O=C(O)CCSc1nnc(COc2ccc(Cl)cc2)n1-c1ccccc1,?,-,-,-
COc1cc(O)c(C(=O)O)c(CCc2ccccc2)c1,.,.,-,.
CC(NCC(=O)Nc1ccccc1C(=O)NC1CC1)c1ccc(F)cc1F (configuration not stated),.,.,-,.
CC(=O)Oc1ccc(NC(=O)CSc2ccccc2)cc1,-,-,-,44.7
COc1ccc(/C=N\NC(=O)c2cccc([N+](=O)[O-])c2)cc1Cn1cc([N+](=O)[O-])cn1,-,-,-,-
O=C(Nc1ccccc1C(=O)N1CCN(CCO)CC1)c1cccc([N+](=O)[O-])c1,-,-,-,-
N/C(=N\OC(=O)CSc1ccccc1)c1ccncc1,-,78.6,?,47.0
CC1CC(C)CN(CC(=O)c2ccc(OC(F)F)cc2)C1 (configuration not stated),-,26,-,34
COc1ccc(/C=C/C(=O)C(C(N)=O)=C2SCCS2)cc1,-,49,-,31
Cc1ccc(NC(=S)Nn2cnnc2)c(C)c1,-,-,-,-
CN1C/C(=C/c2ccc(B(O)O)cc2)C(=O)/C(=C/c2ccc(B(O)O)cc2)C1,.,-,.,-
O=C(Nc1ccccc1)Nc1nnc(Cc2ccc([N+](=O)[O-])cc2)s1,?,-,-,-
CCC(C)(C)NC(=O)c1cc(S(=O)(=O)N2CCCCC2)ccc1N1CCOCC1,.,-,-,-
O=C(Oc1ccc2ccc(OC(=O)N3CCCCCC3)cc2c1)N1CCCCCC1,-,40,-,22
Cc1c(C(=O)NC(=S)Nc2ccc(NC(=O)c3cccs3)cc2)oc2ccccc12,-,-,-,-
SMILES,NS1 function inh,Shiga inhibitor,SARS PLpro yeast,Cycloheximide cs
COc1cccc(NC(=S)NCc2cccs2)c1,-,42.8,-,-
O=C(Nc1ccccc1)Nc1ccc(Oc2cccnc2)nc1,-,39.3,-,41.8
O=C(CSc1ccccc1)Nc1ccncc1,-,-,-,12.1
O=C(NCC(=O)N1CCN(c2ncccn2)CC1)c1ccc(F)cc1,.,.,-,.
Clc1ccc(-c2nc(Cc3ccccc3)no2)cc1,-,-,-,30.6
COc1cc(OC)cc(C2=Nn3c(nnc3-c3ccccc3OC)SC2)c1,.,-,.,-
Cc1ccccc1Cn1c(=N)n(CC(=O)c2ccco2)c2ccccc21,?,-,-,-
Cc1nc2ccccc2nc1N1CCOCC1,-,-,-,-
CC(=O)Nc1ccccc1C(=O)OCc1cccc(F)c1,-,-,-,26
CCCCSCCCNC(=O)Nc1ccc(CC)cc1,.,-,-,11.3
CC1CC=CC2C1C(=O)N(Cc1ccccc1)C2c1ccc(-c2cc3ccccc3s2)cc1F (configuration not stated),.,96,.,49
O=C(Nc1ccc2c(c1)CCC2)c1cnccn1,-,108.9,-,45.9
COc1ccc(-c2sc3cc(OC)c(OC)cc3c2-c2ccc(O)cc2)cc1,.,.,-,.
CCOC(=O)N/N=C/c1ccc(F)cc1,-,70,-,39
Cc1cc(Br)ccc1OCC(=O)NNC(=O)c1cnccn1,-,-,?,-
Cc1nccc(-c2sc(-c3cccs3)nc2C)n1,-,58,-,36
O=C(NC(=S)N1CCOCC1)c1cc2ccccc2o1,-,70.3,-,11.5
Cn1c(CC(=O)Nc2ccccc2F)nnc1SCC(=O)N1CCOCC1,-,-,?,30
Oc1[nH]c2ccc(Br)cc2c1N=NC(=S)NCC1CCCO1 (configuration not stated),-,-,-,-
COc1ccc2c(CC(=O)Nc3nc(C)cs3)coc2c1,-,-,-,-
